# Candida biofilm: kills Candida albicans biofilms; 85,000 compounds, 0.14% hits; AID 834; inhibition, % at 6 µM; C. albicans biofilm + clotrimazole, Alamar Blue;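 active = inhibition above 20%; inactive = inhibition below 20%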;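 note: preformed 24 hr biofilms exposed to compound for 48 hr; 0% = biofilm without compound and 100% = blank killed by clotrimazole plus chlorhexidine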
# ERa coact inh: blocks coactivator binding to human estrogen receptor alpha; P03372; TR-FRET ER-alpha LBD / SRC-1 peptide, estradiol-bound; inhibition, % at 25.6 µM; 86,000 compounds, 1.7% hits; AID 629; in the data active = inhibition above about 50%;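 note: 0% = receptor plus peptide control and 100% = peptide only without receptor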
# ERa SRC1 pot: ER-alpha (human) coactivator binding potentiation; TR-FRET ERalpha-LBD/SRC-Cy5 coactivator binding, 2 h; 100 = basal binding, no effect; coactivator binding (% of control), % at 25.6 µM; 86,000 compounds, 1.3% hits; in the data active = activity above about 200%;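 note: binding measured in presence of low estradiol as agonist stimulus; 0% = peptide alone without receptor and 100% = receptor with peptide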
# ERb SRC1 inh: ER-beta (human) coactivator binding inhibition; TR-FRET ER-beta LBD / SRC1-Cy5 peptide binding; receptor agonist-loaded with 1 µM estradiol; inhibition, % at 25.6 µM; Q92731; 86,000 compounds, 1.3% hits;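 active = compounds whose percent inhibition of the receptor-coactivator binding signal exceeds about 50% in the single-dose screen, limit read from the data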;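 note: 0% = receptor plus peptide wells without compound and 100% = peptide-only wells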
# Target sequence (Q92731 whole entry, looked up, the tested form may be a part): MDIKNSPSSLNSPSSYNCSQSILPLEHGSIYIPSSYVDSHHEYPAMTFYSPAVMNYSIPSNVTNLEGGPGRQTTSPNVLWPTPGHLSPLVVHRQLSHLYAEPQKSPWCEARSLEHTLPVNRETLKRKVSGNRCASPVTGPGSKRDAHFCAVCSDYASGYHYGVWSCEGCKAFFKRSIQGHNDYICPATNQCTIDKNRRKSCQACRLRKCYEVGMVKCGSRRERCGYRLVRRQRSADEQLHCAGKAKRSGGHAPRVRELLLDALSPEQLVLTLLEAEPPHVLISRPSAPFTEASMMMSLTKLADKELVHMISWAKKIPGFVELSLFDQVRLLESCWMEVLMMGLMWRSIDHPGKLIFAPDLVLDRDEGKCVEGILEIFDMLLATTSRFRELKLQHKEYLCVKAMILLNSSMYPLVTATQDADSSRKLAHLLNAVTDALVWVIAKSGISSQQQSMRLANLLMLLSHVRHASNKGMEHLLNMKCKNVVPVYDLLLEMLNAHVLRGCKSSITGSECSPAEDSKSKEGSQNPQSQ
# MT1-MMP txn act: MT1-MMP promoter transcription activation. activation factor at 10 µM. HT1080 MT1-MMP promoter luciferase reporter, luminescence, overnight; stronger effect = higher value. 86,000 compounds, 0.16% hits;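 active = activation factor of at least 2 for MT1-MMP transcription at 10 µM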
# Smad3 inh: inhibitors of human Smad3 transcription factor binding; P84022; TR-FRET Smad3/Dy647-FoxH1 peptide binding, europium anti-His; inhibition, % at 25 µM; 88,000 compounds, 0.29% hits;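 active = compounds that reduce the energy-transfer binding signal between the protein and its labelled peptide by more than half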;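 note: 0% = Smad3 plus labelled peptide maximal FRET and 100% = peptide-only background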
# Numbers without * were called inactive; x = not tested or not shown; [ ] = another dose, or the depositor's remark. This is a sample that favours compounds with a hit; in the whole collection about 3.8% have one here.
SMILES,Candida biofilm,ERa coact inh,ERa SRC1 pot,ERb SRC1 inh,MT1-MMP txn act,Smad3 inh
CC(C)OC(=O)CSc1nnc(Cc2ccccc2)n1C,8,2,95,6,1,-18
Cc1cc(C)c2cc(CN(CCO)C(=O)Nc3ccc(Cl)cc3)c(=O)[nH]c2c1,12,-19,232*,-13,1,8
COc1ccc(Oc2nc3c(c(=O)n(C)c(=O)n3C)n2Cc2ccccc2)cc1,6,2,208*[fluorescence artefact?],1,1,16
O=S(=O)(Nc1ccc(S(=O)(=O)N2CCCCC2)cc1)c1cccs1,8,-5,105,-8,1.1,7
COC(=O)[C@@H]1CCCN1C(=O)[C@H]1C[C@@H]1[C@H](NC(=O)OCc1ccccc1)c1ccccc1,x,x,x,x,1.2,x
COc1cc2c(=O)n(Cc3ccccc3)c(=O)n(CC(=O)NCc3ccco3)c2cc1OC,4,37,349*[fluorescence artefact?],4,1.1,-140
O=C(CSc1cn(CCNC(=O)c2ccccc2)c2ccccc12)NCc1ccco1,22*,7,92,14,1.1,-8
NC1=NC2(CCCCC2)n2c(nc3ccccc32)N1,-1,52*[fluorescence artefact?],36,3,1.3,1
O=[N+]([O-])c1ccc(Cl)c(CNc2ncnc3c2ncn3[C@@H]2CCCCO2)c1,x,x,x,x,x,2
FC(F)(F)c1nc(SCc2ccc(Cl)cc2)n[nH]1,x,x,x,x,x,-2
N#C/C(=C\Nc1ccccn1)C(=O)c1ccco1,x,x,x,x,x,0
O=c1c2ccccc2nc(CSc2nnnn2-c2ccccc2)n1-c1ccccc1Cl,x,78*[fluorescence artefact?],98,59*[fluorescence artefact?],1.1,19
O=C(Nc1nc2ccccc2[nH]1)C1CC(=O)N(c2ccc3c(c2)OCCO3)C1 (configuration not stated),x,68*[fluorescence artefact?],53,43,1.2,-8
CCCOc1ccccc1NC(=O)c1ccc(N)cc1,1,-6,104,-8,1.2,-3
O=C(O)c1cccc2cccc(-c3cccc4cccc(C(=O)O)c34)c12,x,x,x,x,x,67*
O=C1C(N2CCOCC2)=C(n2nnc3ccccc32)C(=O)c2ccccc21,4,-19,97,-14,x,52*
CN1CCc2c(sc3c2C(=O)NC(c2cn(Cc4ccccc4)c4ccccc24)N3)C1 (configuration not stated),-1,90*[fluorescence artefact?],14,64*[fluorescence artefact?],1.3,0
CCCCOC(=O)Nc1ccc(C(C)C)cc1,-1,-9,119,-13,2.2*,2
CC(C)C(O)(C(C)C)C(C)C,x,x,x,x,x,-6
CC1(C)OC[C@@H]2O[C@H](n3cnc4c(N)nc(Cl)nc43)[C@H](OS(C)(=O)=O)[C@H]2O1,x,x,x,x,x,37
Cc1cccc2cc(C#N)c(N3CCN(C)CC3)nc12,0,2,113,7,0.9,13
Cc1ccc(-c2cc(C(=O)NC3=NCCS3)c3cc(Br)ccc3n2)o1,-6,52*[fluorescence artefact?],281*[fluorescence artefact?],25,1.3,-24
CCNc1ccc(Br)cc(C(=O)/C=C/c2ccccc2Cl)c1=O,4,80*,94,74*[fluorescence artefact?],1.1,10
CCOC(=O)c1c(NC(=O)CSc2nnc(C)s2)sc2c1CCCCC2,3,2,137,2,1.2,-3
NCC(=O)NC1(C(=O)O)CCCC1,x,x,x,x,x,7
SMILES,Candida biofilm,ERa coact inh,ERa SRC1 pot,ERb SRC1 inh,MT1-MMP txn act,Smad3 inh
CCN1C(=O)CC(C(=O)NC)SC1=Nc1cc(Cl)c(O)c(Cl)c1 (configuration not stated),10,31,81,50*[fluorescence artefact?],1.2,-22
O=C(CN1CCCCC1)N1CCCc2c1c(=O)oc1ccc(OCc3ccccc3)cc21,7,1,327*[fluorescence artefact?],-5,1,2
COC(=O)c1ccc(NC(=O)c2sc3nc(-c4ccccc4)cn3c2C)cc1,3,39,537*[fluorescence artefact?],43,1,1
CC(=O)Nc1ccc(OCC(O)Cn2cnc3ccccc32)cc1 (configuration not stated),8,-5,636*[fluorescence artefact?],-7,1.1,-8
O=C(Nc1cnn(Cc2ccc(Cl)cc2Cl)c1)c1cc(-c2cccs2)on1,7,51*[fluorescence artefact?],157,23,1.1,-3
COC(=O)/C(=C(/F)SCC(C)=O)C(F)(F)F,3,-4,105,-24,1.3,-4
O=C(Nc1cnc2ccccc2c1)N1CCCCC1,3,6,93,3,1,2
C[C@H](CN(C)C)C(=O)c1ccccc1C(=O)O,x,x,x,x,x,-6
Cn1c(Cc2ccccc2)nnc1SCC(=O)c1cccs1,4,57*,91,-7,1.2,-24
O=S(=O)(Nc1ccc2c(c1)OCCO2)c1cccc2nsnc12,-1,-4,91,-4,x,4
NC(=O)N[C@H](CC(=O)O)C(=O)O,x,x,x,x,x,1
COc1cc(S(=O)(=O)NC(C)C)ccc1Cl,7,65*[fluorescence artefact?],89,2,1.3,6
N#CCCSC(=S)[C@@H]1CCCC1=N,x,x,x,x,x,1
O=C(Cn1c(=O)n(Cc2ccco2)c(=O)c2c3c(sc21)CCCCC3)c1ccccc1,6,66*,67,47,1.4,7
OC(c1ccccc1)c1nc2ccccc2s1 (configuration not stated),9,-4,112,3,1.3,3
Cc1cc(C)n(-c2nc(N(c3ccccc3)c3ccccc3)nc(-n3nc(C)cc3C)n2)n1,3,33,129,13,1.1,1
O=C1c2cccc([N+](=O)[O-])c2C(=O)N1c1ncn[nH]1,x,x,x,x,x,5
c1ccc(-n2ncc3c(N4CCN(c5ccccn5)CC4)nc(N4CCOCC4)nc32)cc1,9,19,220*[fluorescence artefact?],7,1,5
Cc1ccc(-n2c(C)nnc2SCC(=O)Nc2ccccc2)cc1,0,25,107,6,1,-19
C[C@@]12CC[C@H]3c4ccc(OP(=O)(O)O)cc4CC[C@@H]3[C@H]1CCC2=O,x,x,x,x,x,-8
C[C@@](N)(/C=C/c1ccccc1)C(=O)O,x,x,x,x,x,-12
CC(=O)c1cccc(NC(=O)Cc2cccs2)c1,5,84*,29,73*[fluorescence artefact?],1.1,9
CC1(C)Cc2c(c(N3CCOCC3)nc3sc4c(=O)[nH]cnc4c23)CS1,-3,30,83,55*[fluorescence artefact?],1.2,5
Cc1cc(C)c(C)c(C(=O)CSc2nnc(-c3ccc4[nH]c(C)c(C)c4c3)o2)c1C,4,-8,103,-6,1.2,-12
O=C(Nc1cccnc1)c1cc(-c2ccc3c(c2)OCO3)on1,6,29,405*,17,1.4,8
